# Hits are enriched below; roughly 1.2% of the tested compounds scored in any of these assays.
# 3CLpro inhibitor: SARS-CoV 3CLpro protease inhibition. P0C6X7. recombinant SARS-CoV 3CLpro, quenched FRET peptide cleavage. inhibition, % at 6 µM. hit rate 0.14% among 290,000; in the data active = inhibition above about 12%
# PrPC surface inh: reduces human prion protein on the cell surface | P04156 | inhibition, % at 13.8 µM | cell surface PrPC, TR-FRET read-out | hit rate 0.43% among 370,000 | AID 720596; in the data active = inhibition above about 24%; also: 0% = median of the test wells and 100% = reference compound wells
# PriA SSB inh: inhibitors of Klebsiella pneumoniae PriA binding to SSB C-terminal tail; AlphaScreen SSBct-PriA binding, biotinylated peptide; inhibition, % at 33 µM; hit rate 0.6% among 430,000; AID 1272365; in the data active = inhibition mostly above about 37%, no sharp cut-off; inactive = mostly below about 20%;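 also: plate controls were negative control peptide for no effect and reference peptide for full effect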
# BJeLR viability: kills HRASV12-expressing BJeLR cells | BJeLR (HRASV12) viability, CellTiter-Glo ATP luminescence, 48 h | inhibition, % (no concentration beside the values) | hit rate 0.17% among 300,000 | AID 1554; in the data active = inhibition above about 50%
# PrP UTR inh: suppresses PrP 5' UTR mRNA reporter expression. cell-based PrP 5' UTR mRNA reporter, plate reader. inhibition, % (concentration not given with the values). hit rate 0.35% among 340,000; in the data active = inhibition above about 52%; also: 0 = median of the neutral control wells
# An asterisk follows results filed as active; / = no result shown; ! = a repeat was not active.
SMILES,3CLpro inhibitor,PrPC surface inh,PriA SSB inh,BJeLR viability,PrP UTR inh
CCN(CC)c1ccc(/C=N/NC(=O)c2cccc(S(=O)(=O)Nc3ccccc3OC)c2)c(O)c1,4,21,/,60*,52
C/C(=N/NC(=S)NCc1ccco1)c1cccc([N+](=O)[O-])c1,/,/,66*,/,/
CCOC(=O)N1CCN(S(=O)(=O)c2ccc(C(=O)Nc3nc(-c4ccc(C)o4)cs3)cc2)CC1,/,/,-11,/,/
N#Cc1nc(COc2ccc(Cl)cc2Cl)oc1N1CCOCC1,6,6,56*,4,6
CCCN1CCCc2ccc(N)cc21,/,/,130*,/,/
Cc1ccccc1-c1nc(C#N)c(N2CCCC(C)C2)o1 (stereo not given),/,/,66*,/,/
CSc1nnc(NC(=O)c2ccc3c(c2)OCO3)s1,0,-2,-12,9,63*
CSc1cccc(NC(=O)CN2N=NC3C(=O)N(c4ccc(F)c(Cl)c4)C(=O)C32)c1 (stereo not given),/,/,0,/,/
Cc1ccc(NCc2ccc(O)c3ncccc23)cc1C,1,1,41*,4,-25
O=C(CSc1ncc(-c2ccc(Cl)c(Cl)c2)n1Cc1ccccc1)Nc1cccc(Cl)c1,/,/,13,/,/
O=c1ccc(-c2ccncc2)nn1CCCNS(=O)(=O)c1cccnc1,/,/,-4,/,/
O=C(Nc1ncc(-c2ccccc2)s1)c1cccc(C(F)(F)F)c1,/,/,-14,/,/
O=C(Oc1c(CN2CCOCC2)cc(Cl)c2cccnc12)c1cccc([N+](=O)[O-])c1,/,/,105*,/,/
O=c1c(Cc2ccc(Cl)cc2)c(O)ccn1Cc1ccccc1,-1,5,2,3,-23
CN=C1SC(CC(=O)Nc2ccccc2F)C(=O)N1N=Cc1ccc(O)c(OC)c1 (stereo not given),/,/,0,/,/
CN(C)CCN(C(=O)c1ccc2c(c1)CCCC2)c1nc2cc3c(cc2s1)OCCO3,6,4,51*,4,-6
COc1ccc(C(=O)CSc2nnc(CNc3ccc(C)cc3C)n2Cc2ccco2)cc1,3,-3,28,-12,-27
CC(C)OCc1ccc(O)c2ncccc12,/,/,87*,/,/
CCCN1CCCc2cc(CCNC(=O)c3cccs3)ccc21,/,/,63*,/,/
CN(CC1CCCO1)S(=O)(=O)c1ccc(C(=O)Nc2nc(-c3ccccn3)cs2)cc1 (stereo not given),-4,/,44*,/,14
CCc1ccc2oc(-c3ccc(OC)cc3)cc(=Nc3c(C)n(C)n(-c4ccccc4)c3=O)c2c1,4,-7,44*,4,-89
COc1ccc(C(=O)NC[C@](C)(OC)c2cccc(Cl)c2)cc1F,/,/,-8,/,/
CCC(=O)NC(c1ccc(OC)cc1)c1cc(Cl)c2cccnc2c1O (stereo not given),4,-4,-7,8,35
CSc1ccccc1C(=O)OC1CN(c2nc3ccc(F)cc3s2)C1,/,/,-4,/,/
COCCN1CCCc2ccc(NS(=O)(=O)c3cc(C)ccc3OC)cc21,/,/,-18,/,/
SMILES,3CLpro inhibitor,PrPC surface inh,PriA SSB inh,BJeLR viability,PrP UTR inh
Cc1nc2ccc(NC(=O)c3cc(Cl)ccc3[N+](=O)[O-])cc2c(=O)n1-c1ccccc1,/,/,18,/,/
O=c1c2nncn2c2cc(C(F)(F)F)ccc2n1CCNc1ncc(C(F)(F)F)cc1Cl,-2,-11,-3,-2,-15
CCc1nc(-n2cccc2)sc1C(=O)N[C@@H](C)CCc1ccccc1,/,/,-6,/,/
Clc1cccc(-c2nc(-c3ccccn3)no2)c1,2,9,-18,5,47
COc1ccc(Nc2oc(COc3ccc(Cl)cc3)nc2C#N)cc1,2,7,41*,-4,24
Cc1cccc(Nc2nc(N)nc(CCl)n2)c1C,2,6,-3,56*,/
O=C(Nc1nc(-c2ccccn2)cs1)c1ccccc1Br,/,/,91*,/,/
CCCC(=O)Nc1cc(C)nn1-c1nc(CC)cc(=O)[nH]1,/,/,33,/,/
Cc1cc(C(=O)NN=Cc2c(CO)cnc(C)c2O)c2ccccc2n1,/,/,40*,/,/
Cc1ccc(CNC(=O)CCc2c(C)nc3c(c(C)nn3-c3ccc(C)cc3)c2C)cc1,-1,0,-11,-8,-6
CC(=NNC(=O)c1nnn(-c2nonc2N)c1CN(C)c1ccccc1)c1ccccn1,/,/,90*,/,/
COC(=O)C1=C(NC(=O)c2ccccc2I)CCS1,/,/,51*,/,/
O=C(Nc1nccs1)c1ccc(Br)cc1F,/,/,-3,/,/
CN(C)c1ccc(C(CNC(=O)C2CCCC2)N2CCOCC2)cc1 (stereo not given),/,/,9,/,/
COC(=O)c1ccc(C=NOCC(=O)NC2CCCC(C)C2C)cc1 (stereo not given),/,/,-12,/,/
Cn1nc(-c2cccc(NC(=O)c3cccc4ccccc34)c2)ccc1=O,/,/,-12,/,/
COC(=O)c1ccc(NC(=O)COc2cccc3c2OC(C)(C)C3)cc1,/,7,46*!,-6,-17
COc1ccccc1Nc1c2c(nc3ccc(N)cc13)CCCC2,-1,-8,53*,1,-46
COc1ccc(CCn2c(NCc3ccco3)nc3c2c(=O)[nH]c(=O)n3C)cc1,-5,2,-14,-16,2
CCOc1cc(C(C(=O)NCC2CCCO2)N(C(=O)Cn2nnc3ccccc32)c2ccc(NC(C)=O)cc2)ccc1O (stereo not given),10,3,-8,7,-21
COc1ccccc1CC(=O)N1CCN(c2ccc(-c3ccccn3)nn2)CC1,/,/,158*,/,/
C=C1C(=O)c2sccc2C(c2ccc(OC)c(OC)c2)C1COC(C)=O (stereo not given),/,96*,/,/,5
O=C(CSc1nc2c(cnn2-c2cccc(Cl)c2)c(=O)[nH]1)NCc1ccco1,/,/,1,/,/
COc1ccccc1OCC(=O)Nc1ccc2c(c1)CCCN2S(=O)(=O)c1ccc(F)cc1,/,/,0,/,/
Cc1nc2sccn2c1-c1nnc(SCC(=O)NCc2ccco2)n1C,/,/,-12,/,/
SMILES,3CLpro inhibitor,PrPC surface inh,PriA SSB inh,BJeLR viability,PrP UTR inh
CC(=NNC(=S)Nc1ccccc1)c1ccccn1,/,24,/,/,/
CN1CCN([C@@H](CNC(=O)C(=O)NC(C)(C)C)c2ccc(F)cc2)CC1,/,/,5,/,/
O=C(Nc1ccccc1F)c1cc(C2CCN(C(=O)c3c[nH]c(=O)c(Cl)c3)CC2)[nH]n1,/,/,98*,/,/
Oc1cc(Nc2ccccc2)cc2cccnc12,/,0,65*,/,-16
COc1ccc(CC(=O)Nc2ccc(S(=O)(=O)NC(C)C)cc2)cc1,0,5,-25,14,-6
CCOC(=O)c1c(NC(C)=O)sc2c1CCC2,/,/,-9,/,/
CCC1(c2ccc(Cl)cc2)NC(=S)N(c2ccccc2)N1 (stereo not given),5,-6,4,-8,-16
CC(=O)N(Cc1cc(=O)[nH]c2ccccc12)c1ccccc1,4,3,-2,-2,-1
Cc1ccc(/C=C2\SC(=S)N(CC3CCCO3)C2=O)o1 (stereo not given),-6,2,-2,86*,-37
CCOC(=O)N1CCN(S(=O)(=O)c2ccc(C(=O)NNc3nc4c(C)cccc4s3)cc2)CC1,3,-4,10,0,-1
